Experimental data reported in PubChem BioAssay (Tox21).
Records with an inconclusive call do not appear. A call without a number means that no potency is given here. A number with no mark means an inactive call. The source made the active and inactive calls. Calls follow the shape of the dose curve; as a rule, active = well fitted inhibition curve with a large enough effect in the repeat runs; inconclusive = weak or mixed curves; inactive = no such curve, though single readings can be large or run the other way.

target: Estrogen receptor (Homo sapiens) (UniProt P03372); assay: qHTS assay to identify small molecule antagonists of the estrogen receptor alpha (ER-alpha) signaling pathway using the BG1 cell line in the presence of 0.1 nM 17-beta-estradiol (AID 1259244); details: VM7Luc4E2 (BG1) ERE-luciferase, antagonist mode, 0.1 nM E2, 22 h; series mostly up to 92.4 µM; also: nearly all actives have a fitted effect of over 50% in size
Sequence (P03372 whole entry, looked up): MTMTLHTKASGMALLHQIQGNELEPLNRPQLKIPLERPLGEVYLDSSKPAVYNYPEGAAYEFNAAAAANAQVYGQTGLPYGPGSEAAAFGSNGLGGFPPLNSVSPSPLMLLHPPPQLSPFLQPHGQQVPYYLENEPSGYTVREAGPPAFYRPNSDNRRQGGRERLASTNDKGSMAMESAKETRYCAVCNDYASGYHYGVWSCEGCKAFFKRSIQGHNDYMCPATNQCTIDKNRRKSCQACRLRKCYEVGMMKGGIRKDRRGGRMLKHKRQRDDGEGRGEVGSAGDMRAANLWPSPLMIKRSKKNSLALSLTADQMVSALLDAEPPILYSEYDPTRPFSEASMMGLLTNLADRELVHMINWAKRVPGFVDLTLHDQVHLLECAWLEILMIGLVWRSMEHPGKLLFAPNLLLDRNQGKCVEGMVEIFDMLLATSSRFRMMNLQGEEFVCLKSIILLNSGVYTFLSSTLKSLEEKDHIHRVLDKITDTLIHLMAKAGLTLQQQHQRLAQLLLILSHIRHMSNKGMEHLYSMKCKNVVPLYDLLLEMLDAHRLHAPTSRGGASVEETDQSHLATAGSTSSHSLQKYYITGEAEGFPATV
Description: National Center for Advancing Translational Sciences [NCATS]
NIH Chemical Genomics Center [NCGC]
U.S. Environmental Protection Agency [EPA]
National Institutes of Environmental Health Sciences [NIEHS]
National Toxicology Program [NTP]
U.S. Food and Drug Administration [FDA]
Estrogen receptor (ER), a member of the nuclear hormone receptor plays an important role in development, metabolic homeostasis and reproduction. Two subtypes of ER, ER-alpha and ER-beta, have similar expression patterns with some uniqueness in both types. Endocrine disrupting chemicals (EDCs) and their interactions with steroid hormone receptors like ER causes disruption of normal endocrine function. Therefore, it is important to understand the effect of environmental chemicals in ER signaling pathway. For identifying ER antagonists, VM7Luc4E2 cell line was used to screen against Tox21 compound libraries.
VM7Luc4E2 cell line (provided by Denison MS, University of California) endogenously express full-length ER-alpha and is stably transfected with a plasmid containing four estrogen responsive elements (ERE) upstream of a luciferase reporter gene. The current screening for identification of ER-alpha inhibitors against Tox21 compound libraries used lower concentration (0.1 nM) of 17beta-Estradiol as a stimulator.
Tox21 Assay Protocol Summary:
VM7Luc4E2 cells were cultured in phenol red free assay medium containing 10% charcoal stripped FBS for 5 days prior to the assay. The cells were dispensed at 4,000 cells/well in 4 uL of assay medium into white wall/solid-bottom 1536-well plates (Corning Life Sciences, Corning, NY) using a Multidrop Combi (ThermoFisher Scientific, Waltham, MA) dispenser. After the assay plates were incubated at 37C and 5% CO2 for 24 hr, 23 nL of compounds dissolved in DMSO, positive controls or DMSO only was transferred to the assay plates by a Pintool station (Kalypsys, San Diego, CA). The transfer of compounds was followed by the addition of 1 uL of 0.1 nM (final concentration) agonist (17beta-Estradiol)/assay medium using a Flying Reagent Dispenser (FRD, Aurora Discovery, San Diego, CA). The plates were incubated at 37C and 5% CO2 for 22 hr. For luciferase reporter gene assay, 4 uL of ONE-Glo reagent (Promega Corporation, Madison, WI) was added to each well using the FRD and after 30 min incubation at room temperature luminescence intensity was measured using ViewLux plate reader (PerkinElmer, Shelton, CT).
Potency is read from the fitted curve at half-maximal effect.

Row | Compound | Potency | activity change, negative = inhibition
1 | COC(=O)C1=CCCN(C)C1 | inactive | 
2 | N#CC(CCc1ccc(Cl)cc1)(Cn1cncn1)c1ccccc1 (stereo not given) | 27.3 µM (active) | 
3 | C#CCN1C(=O)COc2cc(F)c(N3C(=O)C4=C(CCCC4)C3=O)cc21 | inactive | 
4 | CC(Oc1ccc(Oc2ncc(C(F)(F)F)cc2Cl)cc1)C(=O)O (stereo not given) | inactive | 
5 | COP(N)(=S)Oc1ccccc1C(=O)OC(C)C (stereo not given) | inactive | 
6 | Cc1nnc2n1-c1sc(CCC(=O)N3CCOCC3)cc1C(c1ccccc1Cl)=NC2 | inactive | 
7 | C[C@]12CC[C@H]3[C@@H](CCC4=CC(=O)CC[C@@]43C)[C@@H]1CC[C@@H]2C(=O)O | inactive | 
8 | CC(=O)CC(c1ccc(Cl)cc1)c1c(O)c2ccccc2oc1=O (stereo not given) | inactive | 
9 | Nc1ccccc1Cl | inactive | 
10 | CC(C)CP(=S)(S)CC(C)C | inactive | 
11 | CNC(=O)Oc1ccc(N(C)C)c(C)c1 | inactive | 
12 | CC1(C)CON(Cc2ccccc2Cl)C1=O | inactive | 
13 | C#C[C@]1(O)C=C[C@H]2[C@@H]3CCC4=CC(=O)CC[C@@H]4[C@H]3CC[C@@]21CC | inactive | 
14 | CCOc1nc(C(Cl)(Cl)Cl)ns1 | inactive | 
15 | CCCCOP(=O)(O)OCCCC | inactive | 
16 | CCN(CC)C(C)C(=O)c1ccccc1 (stereo not given) | inactive | 
17 | CCOP(=S)(OCC)Oc1ncn(-c2ccccc2)n1 | inactive | 
18 | CCC1(c2ccccc2)C(=O)NC(=O)NC1=O | inactive | 
19 | ClCCCN1CCN(c2cccc(Cl)c2)CC1 | inactive | 
20 | CC1CN1P(=O)(N1CC1C)N1CC1C (stereo not given) | inactive | 

Row | Compound | Potency | activity change, negative = inhibition
21 | CCOC(=O)C1(c2ccccc2)CCN(CCc2ccc(N)cc2)CC1 | inactive | 
22 | Cc1ncc2n1-c1ccc(Cl)cc1C(c1ccccc1F)=NC2 | 10.6 µM (active) | 
23 | c1cc2c(c(N3CCNCC3)c1)OCCO2 | inactive | 
24 | COP(=S)(OC)Oc1ccc(S(N)(=O)=O)cc1 | inactive | 
25 | O=P(O)(Oc1ccccc1)Oc1ccccc1 | inactive | 
26 | Clc1ccccc1N1CCNCC1 | inactive | 
27 | C=C(C)[C@@H]1CC=C(C=O)CC1 | inactive | 
28 | c1coc(-c2nc3ccccc3[nH]2)c1 | inactive | 
29 | CCC(C)n1c(=O)[nH]c(C)c(Br)c1=O (stereo not given) | inactive | 
30 | ClC(Cl)C(Cl)Cl | inactive | 
31 | CCC(=O)c1ccccc1 | inactive | 
32 | [O]=[Cd] | inactive | 
33 | O=C1OC(CCN2CCCCC2)OC1(c1ccccc1)c1ccccc1 (stereo not given) | inactive | 
34 | NC(=O)O | inactive | 
35 | CC(=O)Nc1cc([As](=O)(O)O)ccc1O | inactive | 
36 | CCOP(=S)(OCC)SCSc1ccc(Cl)cc1 | inactive | 
37 | CCC(=O)C(CCN(C)C)(c1ccccc1)c1ccccc1 | inactive | 
38 | O=C1c2ccccc2C(=O)c2ccccc21 |  | 34.1% [at 19 µM]
39 | Clc1cccc(N2CCNCC2)c1 | inactive | 
40 | [Cl][Sn]([Cl])([Cl])[Cl] | inactive | 
